Bioassay records: PubChem BioAssay, National Center for Advancing Translational Sciences (NCATS)
Only a selection was taken, and hits are over-represented in it overall.
aSyn yeast rescue: alpha-synuclein toxicity suppression in yeast. actives 0.02% (n = 94,000). S. cerevisiae alpha-synuclein toxicity rescue, BacTiter-Glo growth, 24 h. Potency, µM (titrated, usually from 46.1 µM), hits mostly activators; active = well fitted activation curve with a large enough effect; note: 0% is about no effect
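Growth restoration measured by BacTiter-Glo luminescence after 24 hr at 30 deg C; alpha-synuclein yeast, raffinose-pregrown to mid-log, were added at OD600=0.02 in galactose medium onto pinned compounds.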
Starred values were filed as active, the others as inactive; i = inactive. Potency is the fitted concentration of half-maximal effect.

SMILES | aSyn yeast rescue
CCc1ccc(S(=O)(=O)NCCc2csc3nc(-c4ccccc4)nn23)s1 | i
CCCN(CCC)CCCNC(=O)c1cc2c(=O)oc3ccc(C)cc3c2s1 | 13µM*
O=C(NCc1cccnc1)c1nn(-c2ccc(F)cc2)nc1CO | i
O=C(/C=C/c1ccccc1Cl)Nc1nc(-c2cccs2)ns1 | i
COc1ccccc1C(=O)N1CCC(c2noc(-c3ccc(S(=O)(=O)N4CCCC4)cc3)n2)CC1 | i
Cc1cc(C)c2nc(N(Cc3cccnc3)C(=O)Cc3ccccc3)sc2c1 | 13µM*
COc1cccc2cc(C(=O)Nc3ccc(CC(=O)O)cc3)c(=O)oc12 | i
COc1ccccc1CNC(=O)C(=O)NCC(c1cccs1)S(=O)(=O)c1ccccc1 (centres undefined) | i
Cc1c(CCC(=O)NCCc2ccccc2F)c(=O)oc2cc(O)ccc12 | i
COc1ccc(-n2c(=O)c3c4c(sc3n(CC(=O)N3CCCCC3C)c2=O)CCC4)c(OC)c1 (centres undefined) | i
CC(C)CS(=O)(=O)c1oc(-c2ccc(F)cc2)nc1S(=O)(=O)c1ccccc1 | i
COc1cc(Nc2ncc3c(n2)CCN(Cc2ccc(OC(C)C)c(OC)c2)C3)cc(OC)c1 | i
CSc1ccc(/C=C/c2nc3ccccc3n2S(=O)(=O)c2ccc(Br)cc2)cc1 | i
COc1ccc(S(=O)(=O)Nc2cc3c(cc2NCc2ccccc2)n(C)c(=O)n3C)cc1OC | i
COc1cc2ccccc2cc1C(=O)N1CCN(c2nc3c(C)cc(C)cc3s2)CC1 | i
COc1cc(-c2nc3cnccn3c2Nc2ccc(C(C)C)cc2)ccc1O | i
COc1cc(-c2noc(-c3ccc(NCc4cccnc4)c([N+](=O)[O-])c3)n2)cc(OC)c1OC | i
CC1=C(C(=O)Nc2ccccc2C)C(c2ccccn2)n2nc(SCc3ccccc3F)nc2N1 (centres undefined) | i
O=C(Cc1ccccc1)N(Cc1cccnc1)c1nc2c(Cl)cccc2s1 | 14µM*
CCOc1ccc(NC(=O)CC2C(=O)OCCN2CC)cc1 (centres undefined) | i
CCc1ccc(NC(=O)c2cc(S(=O)(=O)NC3CCCC3)ccc2F)cc1 | i
Cc1nc2sc(C(=O)N(C)Cc3ccccc3)c(NC(=O)c3ccccc3)c2c(C)c1Cl | i
COc1ccc(NC(=O)c2ccc3c(=O)n4nc(Nc5cc(C)ccc5C)sc4nc3c2)cc1 | i
CC(C)COc1ccc(C(=O)Nc2onc3c2CCCC3)cc1 | i
COC(=O)c1ccc(Cl)cc1NC(=O)N1CC=C(c2c[nH]c3ccccc23)CC1 | i
SMILES | aSyn yeast rescue
Cc1cccc2sc(N(Cc3cccnc3)C(=O)Cc3ccccc3)nc12 | 10µM*
Cc1csc2nc(COC(=O)c3ccc(NC(=O)c4ccccc4Br)cc3)cc(=O)n12 | i
CC(=O)c1ccc(NC(=O)CCc2c(C)nn(-c3ccc4nncn4n3)c2C)cc1 | i
CCc1ccc(-c2nc(CS(=O)CC(=O)NCCc3ccc(C)cc3)c(C)o2)cc1 (centres undefined) | 20µM*
Cc1ccc(CSc2cn(CC(=O)N3CCCCCC3)c3ccccc23)cc1 | i
CCOC(=O)N1CCc2c(sc(NCc3cccc(F)c3)c2C(=O)Nc2ccc(OC)cc2OC)C1 | i
CCOC(=O)N1CCc2c(sc3c2c(=O)n(CCc2ccccc2)c(=O)n3Cc2cc(C)ccc2C)C1 | i
COc1ccc(Nc2cc(C)c3cc(NC(=O)c4cc(OC)cc(OC)c4)ccc3n2)cc1 | i
CCOc1ccc(C2=C(C(=O)CC)Sc3nncn3N2C(=O)CC)cc1 | i
COc1ccc(CCNC(=O)c2ccc3c(c2)N(Cc2ccccc2Cl)C(=O)c2ccccc2S3)cc1OC | i
COC(=O)c1ccccc1NC(=O)Cn1nc(C)c2nn(-c3ccc(Cl)cc3)c(C)c2c1=O | i
CCCCN(C)CCNC(=O)C1CCN(c2nc3ccc(CC)cc3s2)CC1 | i
COc1cccc(Nc2ccc3cc(S(=O)(=O)N4CCC(C)CC4)ccc3n2)c1 | i
O=C1COc2ccc(-c3cc(-c4ccc(F)cc4)c4c(n3)-c3ccccc3OC4)cc2N1 | i
O=C(/C=C/c1cn(CC(O)CN2CCCCCC2)c2ccccc12)c1ccc(Br)cc1 (centres undefined) | i
Cc1c2cnn(CC(=O)NCc3ccc(F)cc3)c(=O)c2c(C)n1Cc1cccc(Cl)c1 | i
CCOC(=O)C1=C(CN(CC)Cc2ccccc2)NC(=O)NC1c1ccc(OC(C)C)cc1 (centres undefined) | i
COc1ccccc1NC(=O)c1c(NCc2ccc(C)o2)sc2c1CCC(C)C2 (centres undefined) | i
Cc1ccc(Cn2ccc(NC(=O)c3cc(-c4ccc(Cl)c(Cl)c4)on3)n2)cc1 | i
O=C(CCSCc1ccc(Cl)cc1)NCc1ccc(F)cc1Cl | i
Cc1cc(C)c2nc(N(Cc3cccnc3)C(=O)c3cccs3)sc2c1 | i
COc1cc(OC)cc(C(=O)Nc2cccc(-c3cn4ccsc4n3)c2)c1 | i
Cc1nc2ccc(S(=O)(=O)N(C)CC(=O)Nc3ccc(Br)c(C)c3)cc2s1 | i
CCc1cccc(-n2c(=O)c3cccnc3n2CC(=O)NCc2ccc(C)cc2)c1 | i
O=C1CN(C(=O)COc2ccc(Cl)cc2Cl)C(c2ccc(F)cc2)c2cc(F)ccc2N1 (centres undefined) | i
SMILES | aSyn yeast rescue
CCOC(=O)c1cnn(-c2cccc(Cl)c2)c1C1CCN(C(=O)OC(C)(C)C)CC1 | i
CCn1cc(C(=O)NCCCOC(C)C)c(=O)c2cc(S(=O)(=O)N3CCc4ccccc4C3)ccc21 | i
COc1cccc(NC(=O)Nc2ccc3nc(N4CCN(C)CC4)cc(C)c3c2)c1 | i
COc1ccc(-n2ncc3c(NC(C)(C)CO)ncnc32)cc1 | i
CCOc1ccc(NCc2cccn2-c2nnc(N3CCC(C(=O)NCCc4ccc(OC)c(OC)c4)CC3)s2)cc1 | i
COc1cccc2sc(N(Cc3cccnc3)C(=O)COc3ccccc3)nc12 | i
CCCC(=O)Oc1c(Sc2ccc(Cl)cc2)c(C)nn1-c1ccccc1 | i
Cc1cc(C)cc(NC(=O)CSc2nc(-c3ccccc3)c3cc(F)ccc3n2)c1 | i
COc1cc(OC)cc(C(=O)NCc2ccc3c(c2)CCN3C(=O)c2ccccc2)c1 | i
COc1ccc(-c2cn3nc(N4CCCC(C(=O)Nc5ccccc5OC)C4)sc3n2)cc1 (centres undefined) | i
Cc1cc(C)c(NC(=O)CCn2c(=O)c3cccn3c3ccccc32)c(C)c1 | i
CCOc1ccc(/C=C/c2nc3ccccc3n2S(=O)(=O)c2cccc(Cl)c2)cc1 | i
COc1ccc(-c2nc3scc(CCNS(=O)(=O)c4ccc(Oc5ccccc5)cc4)n3n2)cc1OC | i
CCC(C(=O)Nc1ccc(C(C)=O)cc1)n1c(C)c2cnn(-c3ccccc3)c(=O)c2c1C (centres undefined) | i
COc1cccc(CNC(=O)Cn2cc3c(n2)-c2c(oc(C(=O)N4CCCC4)c2C)CC3)c1OC | i
COc1ccccc1Nc1c2c(nc3ccc(NC(=O)c4ccc(N(C)C)cc4)cc13)CCCC2 | i
CCc1ccc(NC(=O)N2CC(C)Oc3ccc(C)cc32)cc1 (centres undefined) | i
CSc1ccc(C2c3[nH]c4ccccc4c3CCN2C(=O)CCc2ccccc2)cc1 (centres undefined) | i
CCc1ccc(NC(=O)CN(c2ccc(C)cc2)S(=O)(=O)c2cccs2)cc1 | i
Cc1ccc(S(=O)(=O)c2c(Nc3cc(F)ccc3F)sc(C(=O)c3ccc(F)cc3)c2N)cc1 | i
CC1Cc2cc(S(=O)(=O)NCc3ccccc3Cl)ccc2N1C(=O)C1CCC1 (centres undefined) | i
